The source of these data is PubChem BioAssay (Tox21).

Test [1] is described as follows: Human pregnane X receptor (PXR) small molecule agonists, qHTS cell viability counter screen (AID 1346977). Note: nearly all actives have a fitted effect of over 50% in size. Put shortly:
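PXR-Luc HepG2 cells (2,000/well, 5% charcoal-stripped FBS) preincubated 5 hr, then exposed to compounds 24 hr at 37 C. Viability read in the same wells by CellTiter-Fluor fluorescence, reagent added at 23 hr, 1 hr incubation.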

Test [2] can be described thus: Caspase-3/7 induction in HepG2 cells by small molecules, qHTS assay (AID 1346978). Note: nearly all actives have a fitted effect of over 15% in size. Put shortly: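 Caspase-3/7 induction was measured by Caspase-Glo 3/7 luminescence (30 min, room temperature) after a 17 hr compound exposure of wild-type HepG2 cells seeded at 2,000 per well and pre-incubated 5 hr.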
Test [3] in a line: Caspase-3/7 induction in CHO-K1 cells by small molecules, qHTS cell viability counter screen (AID 1346979). Note: nearly all actives have a fitted effect of over 35% in size. Put shortly:
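Wild-type CHO-K1 cells (1,500/well) treated with compound after 5 h plating; after 16 h at 37C, viability read as CellTiter-Fluor fluorescence following 1 h reagent incubation, in the same wells as the caspase read.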
Background: Quantitative high-throughput screening tests each substance at several concentrations.

A short description of test [4]: Caspase-3/7 induction in CHO-K1 cells by small molecules, qHTS assay (AID 1346980). Note: nearly all actives have a fitted effect of over 15% in size. Put shortly: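 Luminescent Caspase-Glo 3/7 read (30min, room temperature) quantified apoptosis induction. Cells were wild-type CHO-K1, treated with compound for 17hr at 37 C and 5% CO2.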
Test [5] can be described thus: Caspase-3/7 induction in HepG2 cells by small molecules, qHTS cell viability counter screen (AID 1346981). Note: series mostly up to about 92 µM; nearly all actives have a fitted effect of over 30% in size. Put shortly: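 Counter screen for cytotoxicity: HepG2 exposed 16 hr to compounds, then CellTiter-Fluor viability signal (fluorescence, 1 hr reagent incubation).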
The target of test [6] is Nuclear receptor subfamily 1 group I member 2 (Homo sapiens) (UniProt O75469). The test is described as follows: Human pregnane X receptor (PXR) small molecule agonists, qHTS assay (AID 1346982). Note: nearly all actives have a fitted effect of over 35% in size. Note: potency is the fitted concentration of half-maximal effect. An outline of the steps:
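Luminescence (ONE-Glo, 30 min RT) after 24 hr compound exposure of PXR-Luc HepG2 cells; cells rested 5 hr post-plating in 5% charcoal-stripped FBS medium.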

Test [7] addresses Cytochrome P450 2D6 (Homo sapiens) (UniProt P10635). Description: Cytochrome P450 Family 2 Subfamily D Member 6 (CYP2D6) small molecule antagonists: luciferase reporter qHTS assay (AID 1671196). Note: nearly all actives have a fitted effect of over 50% in size. Note: potency is the fitted concentration of half-maximal effect. Put shortly:
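Inhibition of CYP2D6 was gauged by loss of luminescence, since light produced tracks the luciferin generated from a proluciferin substrate. A 10 min room-temperature preincubation preceded 1 h NADPH-supported turnover.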
A general note: A reporter such as luciferase makes a cellular process visible.

Test [8] has as its target Cytochrome P450 2C19 (Homo sapiens) (UniProt P33261). Description: Cytochrome P450 Family 2 Subfamily C Member 19 (CYP2C19) small molecule antagonists: luciferase reporter qHTS assay (AID 1671197). Note: series mostly up to about 120 µM; nearly all actives have a fitted effect of over 65% in size. An outline of the steps:
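Inhibition of CYP2C19 was scored from loss of luminescence in a P450-Glo proluciferin substrate assay, NADPH-started and run 1 h at 37C, with ketoconazole as positive control.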

Test [9] concerns the target Cytochrome P450 2C9 (Homo sapiens) (UniProt P11712). The test is described as follows: Cytochrome P450 Family 2 Subfamily C Member 9 (CYP2C9) small molecule antagonists: luciferase reporter qHTS assay (AID 1671198). Note: nearly all actives have a fitted effect of over 50% in size. Note: potency is the fitted concentration of half-maximal effect. Put shortly: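 Enzyme-substrate mix preincubated with compound 10 min at room temperature; reaction started with NADPH regeneration solution, 1 h 37C. Luminescent luciferin product read after 20 min detection reagent.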

The target in test [10] is Cytochrome P450 1A2 (Homo sapiens) (UniProt P05177). Description: Cytochrome P450 Family 1 Subfamily A Member 2 (CYP1A2) small molecule antagonists: luciferase reporter qHTS assay (AID 1671199). Note: nearly all actives have a fitted effect of over 50% in size. Note: potency is the fitted concentration of half-maximal effect. Put shortly:
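Signal from luciferin formed by CYP1A2 from a proluciferin substrate is read as luminescence, expressed in relative luminescence units. Compounds sit with enzyme 10 min, NADPH-driven reaction runs 1 h, all at room temperature.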

Test [11] concerns the target Voltage-gated inwardly rectifying potassium channel KCNH2 (Homo sapiens) (UniProt Q12809). The test is described as follows: Human Ether-a-go-go-Related Gene (hERG) channel small molecule antagonists: fluorescence cell-based qHTS assay (AID 1671200). Note: nearly all actives have a fitted effect of over 50% in size. Note: potency is the fitted concentration of half-maximal effect. Put shortly: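 hERG-U2OS cells plated overnight at 37 C, loaded with FluxOR II dye 1 h at RT in dark; after 10 min, thallium stimulus added. Fluorescence (480/540 nm) read kinetically for 2 min at 1 s intervals.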
For orientation: hERG is a cardiac potassium channel; its block is linked to QT prolongation.

The target in test [12] is Cytochrome P450 3A4 (Homo sapiens) (UniProt P08684). Description: Cytochrome P450 Family 3 Subfamily A Member 4 (CYP3A4) small molecule antagonists: luciferase reporter qHTS assay (AID 1671201). An outline of the steps: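 P450-Glo CYP3A4 luminescent assay: compounds preincubated 10 min at room temperature with enzyme and proluciferin substrate, NADPH regeneration added, 1 h room-temperature reaction, stopped with luciferin detection reagent; luminescence read after 20 min. Ketoconazole positive control.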

The target in test [13] is Thyrotropin-releasing hormone receptor (Homo sapiens) (UniProt P34981). Description: qHTS assay to identify small molecule agonists of the thyrotropin-releasing hormone receptor (TRHR) signaling pathway (AID 1346891; calls by dose curve; note: series mostly up to about 58 µM). An outline of the steps:
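HEK293 cells expressing TRHR plated 18 h at 37 C/5% CO2, calcium dye-loaded 2 h at 37 C, then compound added (agonist mode); kinetic calcium fluorescence read 3 min at 1 s intervals; 15 concentrations in triplicate.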

Test [14] deals with Nuclear receptor subfamily 1 group I member 2 (Homo sapiens) (UniProt O75469). Description: CYP3A4 induction through human pregnane X receptor (PXR) by small molecules, qHTS assay (AID 1346984). Note: nearly all actives have a fitted effect of over 40% in size. An outline of the steps:
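DPX-2 reporter cells; 24h cpd, 37C; Luciferin-IPA 3uM final x3h; One-Glo 30 min RT; lumi read.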

The target is the same in test [15]. Description: Human pregnane X receptor (PXR) activation by small molecules, qHTS assay (AID 1346985). Note: nearly all actives have a fitted effect of over 40% in size. An outline of the steps:
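DPX-2 cells (HepG2 co-transfected with a PXR response element and a CYP3A4-promoter luciferase construct) were seeded at 2,000 per well, rested 5 hr at 37C, then exposed to DMSO-dissolved compounds for 24 hr. Activation was read as luciferase luminescence.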

Test [16] deals with Nuclear receptor subfamily 1 group I member 2 (Rattus norvegicus) (UniProt Q9R1A7). The test is described as follows: Rat pregnane X receptor (rPXR) activation by small molecules, qHTS assay (AID 1346983). Note: nearly all actives have a fitted effect of over 20% in size. The settings on record: rPXR luciferase reporter cells, One-Glo luminescence, 24 h; max activation: active compounds read high. Put shortly: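 Luminescent readout (One-Glo luciferase, 30 min room temperature) followed 24 hr compound treatment at 37 C of rPXR cells plated 2,000 per well and preincubated 5hr; qHTS format with compounds delivered in DMSO.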

Values without a mark were called inactive. Results filed as inconclusive are left out. Calls of active or inactive are those of the source. Unless noted, calls come from the whole dose curve; as a rule, active = well fitted curve in the direction sought with a large enough effect in the repeat runs; inconclusive = weak or mixed curves; inactive = no such curve, though single readings can be large; an effect the other way counts as inactive or inconclusive.
% is set by controls: 0 for no effect and ±100 for the full control effect.

Chain of Cytochrome P450 2C19 (Homo sapiens) (P33261 whole entry, looked up): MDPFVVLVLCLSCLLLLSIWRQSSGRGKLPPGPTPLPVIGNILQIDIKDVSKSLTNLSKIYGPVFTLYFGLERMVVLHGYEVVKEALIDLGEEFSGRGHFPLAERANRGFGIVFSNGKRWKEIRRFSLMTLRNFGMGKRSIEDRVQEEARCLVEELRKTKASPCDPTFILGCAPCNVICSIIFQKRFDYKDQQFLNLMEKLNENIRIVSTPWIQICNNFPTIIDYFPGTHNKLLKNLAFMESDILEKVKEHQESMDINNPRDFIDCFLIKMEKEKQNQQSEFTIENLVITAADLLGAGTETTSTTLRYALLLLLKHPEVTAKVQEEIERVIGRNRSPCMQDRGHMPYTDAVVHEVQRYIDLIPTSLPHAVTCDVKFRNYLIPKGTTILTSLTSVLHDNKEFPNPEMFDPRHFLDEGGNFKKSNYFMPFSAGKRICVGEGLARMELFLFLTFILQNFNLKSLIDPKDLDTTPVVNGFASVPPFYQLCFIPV
Chain of Nuclear receptor subfamily 1 group I member 2 (Rattus norvegicus) (Q9R1A7 whole entry, looked up): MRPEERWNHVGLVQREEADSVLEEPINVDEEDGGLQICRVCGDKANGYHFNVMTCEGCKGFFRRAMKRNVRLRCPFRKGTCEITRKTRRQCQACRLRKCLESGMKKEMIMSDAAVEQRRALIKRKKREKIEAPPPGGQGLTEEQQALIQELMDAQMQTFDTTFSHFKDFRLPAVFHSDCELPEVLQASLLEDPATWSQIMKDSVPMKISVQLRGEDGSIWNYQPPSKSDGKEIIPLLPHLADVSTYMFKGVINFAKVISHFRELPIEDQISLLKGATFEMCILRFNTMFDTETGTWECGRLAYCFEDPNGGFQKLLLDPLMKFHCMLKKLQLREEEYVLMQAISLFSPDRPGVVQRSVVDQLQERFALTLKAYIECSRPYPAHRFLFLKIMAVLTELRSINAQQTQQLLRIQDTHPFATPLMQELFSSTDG
Chain of Nuclear receptor subfamily 1 group I member 2 (Homo sapiens) (O75469 whole entry, looked up): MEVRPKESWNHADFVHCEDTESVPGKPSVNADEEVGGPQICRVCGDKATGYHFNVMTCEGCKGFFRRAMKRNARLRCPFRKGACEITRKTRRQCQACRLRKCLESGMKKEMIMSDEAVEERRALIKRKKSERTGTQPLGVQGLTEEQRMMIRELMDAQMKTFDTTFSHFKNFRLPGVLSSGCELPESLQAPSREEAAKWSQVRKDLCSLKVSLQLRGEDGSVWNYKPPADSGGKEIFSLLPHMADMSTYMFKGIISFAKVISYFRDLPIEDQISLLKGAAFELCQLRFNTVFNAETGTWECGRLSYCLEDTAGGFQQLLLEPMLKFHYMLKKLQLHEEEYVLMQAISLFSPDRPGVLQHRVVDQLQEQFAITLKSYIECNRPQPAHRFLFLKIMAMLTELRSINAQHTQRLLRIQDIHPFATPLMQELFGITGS
Chain of Cytochrome P450 3A4 (Homo sapiens) (P08684 whole entry, looked up): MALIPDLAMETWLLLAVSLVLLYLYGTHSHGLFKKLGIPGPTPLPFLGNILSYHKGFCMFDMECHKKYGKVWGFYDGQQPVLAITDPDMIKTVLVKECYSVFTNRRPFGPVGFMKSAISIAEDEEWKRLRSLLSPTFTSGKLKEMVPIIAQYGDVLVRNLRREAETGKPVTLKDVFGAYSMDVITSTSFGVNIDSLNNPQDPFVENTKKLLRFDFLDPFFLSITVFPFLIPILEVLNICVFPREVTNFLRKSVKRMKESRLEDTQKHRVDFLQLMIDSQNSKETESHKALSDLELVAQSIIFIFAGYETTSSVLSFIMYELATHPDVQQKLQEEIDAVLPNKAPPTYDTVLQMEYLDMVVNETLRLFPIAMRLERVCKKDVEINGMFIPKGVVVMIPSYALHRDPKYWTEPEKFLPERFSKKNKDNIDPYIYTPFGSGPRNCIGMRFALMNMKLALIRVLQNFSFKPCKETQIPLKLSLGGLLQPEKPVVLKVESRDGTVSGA
Chain of Cytochrome P450 2D6 (Homo sapiens) (P10635 whole entry, looked up): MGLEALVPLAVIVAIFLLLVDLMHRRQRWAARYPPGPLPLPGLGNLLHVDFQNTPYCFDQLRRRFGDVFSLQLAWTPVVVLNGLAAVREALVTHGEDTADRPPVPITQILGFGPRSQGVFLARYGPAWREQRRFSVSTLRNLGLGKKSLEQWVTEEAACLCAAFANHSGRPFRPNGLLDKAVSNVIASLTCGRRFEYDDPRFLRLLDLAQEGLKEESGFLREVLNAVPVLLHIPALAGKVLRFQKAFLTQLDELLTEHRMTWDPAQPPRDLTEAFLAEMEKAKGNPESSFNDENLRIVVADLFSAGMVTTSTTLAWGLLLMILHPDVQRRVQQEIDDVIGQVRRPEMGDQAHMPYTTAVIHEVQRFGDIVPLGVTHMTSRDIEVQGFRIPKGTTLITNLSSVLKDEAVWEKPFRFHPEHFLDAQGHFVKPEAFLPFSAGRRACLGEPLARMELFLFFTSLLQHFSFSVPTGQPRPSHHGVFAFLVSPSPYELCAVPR
Chain of Cytochrome P450 2C9 (Homo sapiens) (P11712 whole entry, looked up): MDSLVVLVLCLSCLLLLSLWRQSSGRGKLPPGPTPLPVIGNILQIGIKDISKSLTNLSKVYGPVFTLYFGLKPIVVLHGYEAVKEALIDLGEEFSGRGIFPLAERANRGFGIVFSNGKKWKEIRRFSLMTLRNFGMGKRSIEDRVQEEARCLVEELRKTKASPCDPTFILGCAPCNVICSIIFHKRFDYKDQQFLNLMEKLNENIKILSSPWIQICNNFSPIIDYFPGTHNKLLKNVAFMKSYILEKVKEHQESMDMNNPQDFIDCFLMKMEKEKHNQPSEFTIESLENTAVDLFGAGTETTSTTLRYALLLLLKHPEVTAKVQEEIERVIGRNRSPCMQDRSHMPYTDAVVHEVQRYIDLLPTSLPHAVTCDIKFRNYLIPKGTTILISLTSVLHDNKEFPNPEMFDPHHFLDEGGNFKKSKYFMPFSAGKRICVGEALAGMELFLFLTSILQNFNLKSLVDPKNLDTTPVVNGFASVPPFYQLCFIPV
Chain of Thyrotropin-releasing hormone receptor (Homo sapiens) (P34981 whole entry, looked up): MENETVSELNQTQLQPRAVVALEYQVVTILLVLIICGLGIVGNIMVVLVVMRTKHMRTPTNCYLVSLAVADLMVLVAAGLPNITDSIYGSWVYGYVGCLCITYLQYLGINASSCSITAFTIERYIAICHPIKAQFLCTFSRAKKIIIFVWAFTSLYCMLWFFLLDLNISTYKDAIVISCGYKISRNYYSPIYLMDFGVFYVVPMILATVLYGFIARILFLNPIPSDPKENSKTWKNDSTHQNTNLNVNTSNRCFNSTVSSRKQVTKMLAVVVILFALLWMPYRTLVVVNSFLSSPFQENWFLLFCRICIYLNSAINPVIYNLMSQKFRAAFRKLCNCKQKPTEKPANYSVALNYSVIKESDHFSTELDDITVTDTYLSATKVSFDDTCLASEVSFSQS
Chain of Voltage-gated inwardly rectifying potassium channel KCNH2 (Homo sapiens) (Q12809 whole entry, looked up): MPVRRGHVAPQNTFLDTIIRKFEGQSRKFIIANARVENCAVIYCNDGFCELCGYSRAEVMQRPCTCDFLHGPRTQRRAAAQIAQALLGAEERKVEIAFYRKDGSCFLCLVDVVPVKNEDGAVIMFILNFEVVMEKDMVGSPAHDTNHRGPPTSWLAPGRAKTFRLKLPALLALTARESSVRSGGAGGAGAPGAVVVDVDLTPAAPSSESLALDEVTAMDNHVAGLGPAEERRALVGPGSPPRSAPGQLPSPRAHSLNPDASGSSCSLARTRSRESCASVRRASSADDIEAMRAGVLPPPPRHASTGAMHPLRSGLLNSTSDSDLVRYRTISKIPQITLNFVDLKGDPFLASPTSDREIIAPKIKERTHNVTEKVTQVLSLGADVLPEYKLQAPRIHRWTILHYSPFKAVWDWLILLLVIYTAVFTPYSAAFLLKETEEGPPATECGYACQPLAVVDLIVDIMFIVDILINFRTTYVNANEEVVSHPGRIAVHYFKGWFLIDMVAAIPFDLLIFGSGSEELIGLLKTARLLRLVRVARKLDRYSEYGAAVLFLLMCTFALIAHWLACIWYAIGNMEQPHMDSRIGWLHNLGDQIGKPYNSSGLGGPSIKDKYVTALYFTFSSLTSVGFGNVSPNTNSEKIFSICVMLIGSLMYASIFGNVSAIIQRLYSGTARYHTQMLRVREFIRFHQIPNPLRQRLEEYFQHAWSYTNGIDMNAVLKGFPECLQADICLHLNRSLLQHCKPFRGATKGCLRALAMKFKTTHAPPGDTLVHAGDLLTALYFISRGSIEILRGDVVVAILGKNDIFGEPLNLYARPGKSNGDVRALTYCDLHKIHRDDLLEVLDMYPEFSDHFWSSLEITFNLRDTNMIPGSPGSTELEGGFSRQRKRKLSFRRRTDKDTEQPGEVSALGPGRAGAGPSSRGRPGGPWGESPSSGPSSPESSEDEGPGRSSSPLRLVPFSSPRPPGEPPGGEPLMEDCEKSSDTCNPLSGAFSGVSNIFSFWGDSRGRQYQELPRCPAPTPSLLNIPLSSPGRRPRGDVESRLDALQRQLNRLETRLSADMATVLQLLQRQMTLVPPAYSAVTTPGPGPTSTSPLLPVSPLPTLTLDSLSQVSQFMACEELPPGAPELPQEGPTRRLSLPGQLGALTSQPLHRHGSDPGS
Chain of Cytochrome P450 1A2 (Homo sapiens) (P05177 whole entry, looked up): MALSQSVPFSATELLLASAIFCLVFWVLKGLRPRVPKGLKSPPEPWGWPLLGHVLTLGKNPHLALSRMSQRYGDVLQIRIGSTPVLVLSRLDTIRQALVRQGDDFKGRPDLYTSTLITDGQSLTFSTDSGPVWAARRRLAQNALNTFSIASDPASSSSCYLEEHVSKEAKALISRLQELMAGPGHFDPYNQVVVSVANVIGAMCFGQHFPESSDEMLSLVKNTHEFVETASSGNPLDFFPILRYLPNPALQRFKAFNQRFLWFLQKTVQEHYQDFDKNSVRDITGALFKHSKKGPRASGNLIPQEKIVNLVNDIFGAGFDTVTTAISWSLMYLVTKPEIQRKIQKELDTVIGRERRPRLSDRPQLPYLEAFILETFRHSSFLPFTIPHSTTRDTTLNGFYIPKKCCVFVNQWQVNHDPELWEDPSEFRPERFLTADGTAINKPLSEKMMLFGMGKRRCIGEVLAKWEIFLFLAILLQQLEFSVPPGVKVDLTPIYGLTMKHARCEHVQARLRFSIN

Turning to `Fc1ccccc1-c1ccccc1`, the Potency entry in test [1], in [3], in test [6], in [7], in test [8] and in test [9] was “inactive” in each case. For the same compound, the Potency result in test [11] and in [12] was “inactive” throughout. The outcome in test [2], in test [4] and in test [5] was inactive. Further, the Potency in [10] is 40.8 µM (active).
On to `CCn1c(=O)c2c(nc(/C=C/c3ccc(OC)c(OC)c3)n2C)n(CC)c1=O`, for which the compound was classed as inactive in [13], in test [2], in test [4] and in [5]. In addition, the Potency entry in [1], in test [7], in test [10] and in test [11] was “inactive” in each case. In addition, in test [6], the Potency is 26.6 µM (active).
Take `OC1OC[C@@H](O)[C@H](O)[C@H]1O` (stereo partly specified): the Potency entry in test [1], in test [3], in [6], in test [7], in test [8] and in [9] was “inactive” throughout. For the same compound, the Potency entry in test [10], in test [11] and in [12] was “inactive” in each case. Also, the outcome in test [2], in [4] and in test [5] was inactive.
Turning to `COc1nc(C)nc(N)n1`, the outcome in [13], in [2], in test [4] and in test [5] was inactive. Besides, the Potency result in [1], in test [6], in [7], in test [8], in test [9] and in test [11] was “inactive” throughout. For the same compound, the Potency entry in [12] is “inactive”.
In the case of `C[C@H](O)C(=O)Nc1c(I)c(C(=O)NC(CO)CO)c(I)c(C(=O)NC(CO)CO)c1I`, the Potency result in [1], in test [3], in test [6], in [14], in test [15] and in [7] was “inactive” in each case. For the same compound, the Potency result in test [9], in test [11] and in test [12] was “inactive” each time. The outcome in test [2], in test [4] and in test [5] was inactive.
Turning to `CCN1CCCC(OC(=O)C(c2ccccc2)c2ccccc2)C1` (stereo unspecified), the compound was called inactive in test [13], in test [2], in test [4] and in test [5]. The Potency entry in test [3], in test [6], in test [9] and in [10] was “inactive” throughout. Moreover, the max activation in test [16] is 0.492%. The Potency in test [7] is 1.38 µM (active); in [11], 3.38 µM (active).
Consider `CC(C)[N+](C)(C)CC(O)COc1cccc2ccccc12` (stereo unspecified), for which the Potency entry in test [1], in test [3], in [6], in [14], in test [15] and in test [8] was “inactive” in each case. The Potency result in [9], in [11] and in test [12] was “inactive” throughout. The call in test [2], in test [4] and in test [5] was inactive. The max activation in test [16] was -2.92%. Besides, in test [7], the Potency is 4.36 µM (active).
As for `O=C(O)Cc1cc(I)c(Oc2cc(I)c(O)c(I)c2)c(I)c1`, the result in test [13], in [2] and in test [4] was inactive. In addition, the Potency result in test [1], in test [7], in test [8], in test [10], in test [11] and in [12] was “inactive” in each case. Also, the Potency is 37.8 µM (active) in [6] and 34.9 µM (active) in test [9].
As to `C=CCn1c(=O)n([C@@H]2O[C@H](CO)[C@@H](O)[C@H]2O)c2nc(N)[nH]c(=O)c21`, the Potency result in [1], in [3], in test [6], in test [14], in [15] and in test [7] was “inactive” throughout. Besides, the Potency result in [8], in test [9], in test [11] and in [12] was “inactive” in each case. For the same compound, the compound was classed as inactive in test [2], in [4] and in test [5]. Further, the max activation in [16] is -4.51%.
